Test results: PubChem BioAssay AID376 (PDSP, 2006)
About 250 (12%) of roughly 2,000 compounds were called active. The full list was thinned out, with actives kept by preference. Unmarked numbers belong to inactive results. No stated cut-off is given here; in the data, active means hERG blockade below about -20% or above about 20%; inactive means in between.

Each molecule was assayed against Voltage-gated inwardly rectifying potassium channel KCNH2 (Homo sapiens) (UniProt Q12809) (assay: KCNH2 potassium channel function modulators, cell-based (AID 376;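 further: 0% = buffer alone and 100% = reference blocker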)). Settings: hERG-expressing cells, channel activity single-concentration screen; concentration not given here.
Chain of Voltage-gated inwardly rectifying potassium channel KCNH2 (Homo sapiens) (Q12809 whole entry, looked up): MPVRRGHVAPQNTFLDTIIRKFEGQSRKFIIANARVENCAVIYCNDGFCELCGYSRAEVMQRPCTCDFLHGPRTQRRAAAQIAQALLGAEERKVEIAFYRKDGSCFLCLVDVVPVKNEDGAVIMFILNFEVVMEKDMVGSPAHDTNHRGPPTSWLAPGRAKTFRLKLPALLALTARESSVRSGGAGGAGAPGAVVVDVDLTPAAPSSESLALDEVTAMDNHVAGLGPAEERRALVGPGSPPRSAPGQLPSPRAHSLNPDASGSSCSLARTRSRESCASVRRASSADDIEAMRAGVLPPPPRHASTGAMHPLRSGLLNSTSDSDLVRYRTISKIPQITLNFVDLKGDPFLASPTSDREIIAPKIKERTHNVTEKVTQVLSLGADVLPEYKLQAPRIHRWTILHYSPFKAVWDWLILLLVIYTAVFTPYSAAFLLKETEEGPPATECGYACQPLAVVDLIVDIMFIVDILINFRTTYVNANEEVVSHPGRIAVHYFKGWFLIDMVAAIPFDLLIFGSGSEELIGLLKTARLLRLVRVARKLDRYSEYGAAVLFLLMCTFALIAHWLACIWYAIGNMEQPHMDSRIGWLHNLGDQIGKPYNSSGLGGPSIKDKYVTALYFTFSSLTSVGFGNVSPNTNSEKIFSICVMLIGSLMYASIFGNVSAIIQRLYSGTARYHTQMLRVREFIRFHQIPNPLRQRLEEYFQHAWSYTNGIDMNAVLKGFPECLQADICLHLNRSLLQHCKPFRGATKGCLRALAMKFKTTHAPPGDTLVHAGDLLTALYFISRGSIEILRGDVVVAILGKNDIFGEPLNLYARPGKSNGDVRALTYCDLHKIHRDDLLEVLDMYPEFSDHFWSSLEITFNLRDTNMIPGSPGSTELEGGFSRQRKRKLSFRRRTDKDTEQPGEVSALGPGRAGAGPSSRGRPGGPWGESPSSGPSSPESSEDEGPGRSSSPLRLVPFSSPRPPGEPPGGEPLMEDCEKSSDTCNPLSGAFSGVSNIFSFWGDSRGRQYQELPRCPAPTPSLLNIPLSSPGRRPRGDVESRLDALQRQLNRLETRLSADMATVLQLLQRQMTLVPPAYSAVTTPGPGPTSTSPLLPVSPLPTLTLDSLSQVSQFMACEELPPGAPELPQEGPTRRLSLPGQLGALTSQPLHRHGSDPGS

| SMILES | hERG blockade |
| --- | --- |
| O=C(O)c1ccccc1CN1CCCC(C(=O)O)C1 (stereo unspecified) | -4.8% |
| O=C(c1no[n+]([O-])c1C(=O)c1csc2ccccc12)c1csc2ccccc12 | 18.4% |
| O=C(O)C1C2CCC(O2)C1C(=O)NCc1cccnc1 (stereo unspecified) | -25.3% (active) |
| CC(CN(C)C)C(O)(c1ccccc1)c1ccccc1 (stereo unspecified) | 7.73% |
| CN(N=Cc1ccccc1O)c1ccc2ccccc2n1 | -0.991% |
| O=S(=O)(O)c1ccc2c(N=Nc3c(O)ccc4ccccc34)cccc2c1 | 49.9% (active) |
| CN(Cc1cc(Br)cc(Br)c1O)Cc1c(O)ccc2ccccc12 | 16% |
| CC(C)C1OC(=O)C=CC=CC=CC=CC=CCC(O)C(C)C(O)CC(O)CC(O)CC(O)CC(O)CC(O)CC(O)C=CC1C (stereo unspecified) | 5.61% |
| CN1CCc2ccccc2C1Cc1ccccc1NC(=O)c1sc2ccccc2c1Cl (stereo unspecified) | 23.1% (active) |
| O=C(O)CC(=Cc1ccccc1)C(=O)O | -18.3% |
| O=C(O)C=CC=Cc1ccc2c(c1)OCO2 | -8.5% |
| OCCn1cnc2c(SCc3ccccc3)ncnc21 | -7.5% |
| O=Nc1c(O)[nH]c2ccccc12.O=Nc1c(O)[nH]c2ccccc12.[Cu] | 0.0535% |
| Cc1c(O)c(Br)c(C)c(O)c1Br (tested in a mixture with another compound) | 12.5% |
| O=C1c2ccccc2-c2cc([N+](=O)[O-])c([N+](=O)[O-])cc21 | 77.8% (active) |
| C[N+]1(CCCC[N+]2(C)CCCCCCC2)CCCCCCC1 | 13.6% |
| Clc1ccccc1NN(Cc1ccccn1)c1ccccc1Cl | 7.97% |
| O=C(O)CCCN1CCCCC1 | -19.4% |
| COc1ccc2c(c1)CN(C(C)C1CCC3C4CCC5CC(O)CCC5(C)C4CCC31C)CO2 (stereo unspecified) | 51.3% (active) |
| COc1ccc(CC(O)CN2CCOCC2)cc1 (stereo unspecified) | -3.36% |
| OC1COC(OCc2ccccc2)C(O)C1O (stereo unspecified) | -4.05% |
| CC(OP(=O)(O)O)C(N)C(=O)O (stereo unspecified) | -6.12% |

| SMILES | hERG blockade |
| --- | --- |
| CC12CCC3c4ccc(O)cc4CCC3C1CCC2OC(=O)CCC1CCCC1 (stereo unspecified) | 6.8% |
| CC1=C(CCC(C)CO)OC2CC3C4CCC5CC(O)CCC5(C)C4CC(=O)C3(C)C12 (stereo unspecified) | -6.35% |
| COc1ccc2nc3cc(Cl)ccc3c(Nc3ccc(O)c(CN4CCN(C)CC4)c3)c2c1 | 61.7% (active) |
| CC12CCC3c4ccc(O)cc4CCC3C1CCC2OP(=O)(O)O (stereo unspecified) | -3.7% |
| NS(=O)(=O)c1cc(C(=O)O)c(Cl)c([N+](=O)[O-])c1Cl | -6.38% |
| O=C1CN2CCN(CC2)CC(=O)Nc2ccc(cc2)S(=O)(=O)c2ccc(cc2)NC(=O)CN2CCN(CC2)CC(=O)Nc2ccc(cc2)S(=O)(=O)c2ccc(cc2)N1 | 6.34% |
| O=S(=O)(O)c1ccc(N=Nc2ccc3c(S(=O)(=O)O)cccc3c2O)c2ccccc12 | 14.9% |
| CCC(CS(=O)(=O)O)[N+](=O)[O-] (stereo unspecified) | 1.33% |
| CC(NC(=O)C1(N)CCCC1)C(=O)O (stereo unspecified) | -5.06% |
| CC(C)(C)c1ccc(OCC(=O)O)c(Cl)c1 | -5.3% |
| Cc1ccc(CSC(N)=Nc2ccccc2)cc1C | 14.3% |
| Nc1[nH]c(=O)nc2c1ncn2C1OC(CO)C(O)C1O (stereo unspecified) | -9.03% |
| Nc1nc(SCc2ccccc2[N+](=O)[O-])c2[nH]cnc2n1 | -11.5% |
| CN(C)c1ccc(C(C#N)N2CCCN(C(C#N)c3ccc(N(C)C)cc3)C2c2ccc(N(C)C)cc2)cc1 (stereo unspecified) | 6% |
| CC1(C)C2CCC1(C)C(OC(=O)C=Cc1ccccc1)C2 (stereo unspecified) | -7.8% |
| Cc1ccc(CN2CCN(Cc3ccc(C)o3)C(C)C2)o1 (stereo unspecified) | 0.417% |
| CC1(C)C2CCC1(CC(=O)O)C(Cl)C2 (stereo unspecified) | -22.5% (active) |
| Clc1ccc2c(N3CCC(CCC4CCN(c5ncnc6cc(Cl)ccc56)CC4)CC3)ncnc2c1 | -8.41% |
| CN(C)CCCSc1nc2ccccc2[nH]1 | -13.7% |
| COC(=O)c1ccc(CCc2cc(O)ccc2O)cc1 | 11.9% |
| Cc1ccc(S(=O)(=O)NC(C(=O)O)C(C)C)cc1 (stereo unspecified) | 0.497% |
| C=C(C)CNCCN | -5.55% |

| SMILES | hERG blockade |
| --- | --- |
| CC1CC2C3CCC4=CC(=O)C=CC4(C)C3(Cl)C(Cl)CC2(C)C1(O)C(=O)COP(=O)(O)O (stereo unspecified) | 10.3% |
| O=[N+]([O-])c1ccc(Cl)c(CNc2ncnc3c2ncn3C2CCCCO2)c1 (stereo unspecified) | 7.11% |
| CN(C)CCCN=c1c2ccccc2n(C)c2[nH]c(=O)n(C)c(=O)c12 | 54.8% (active) |
| CCC(Nc1ncnc2nc[nH]c12)C(=O)O (stereo unspecified) | -0.207% |
| O=C(O)C1CCCN1 (stereo unspecified) | 5.2% |
| COc1ccc(-c2csc3c2-n2cccc2C3=O)cc1 | 22.6% (active) |
| O=C(O)c1ccc([N+](=O)[O-])c(P(=O)(O)O)c1 | -6.85% |
| NC(N)=NCC(N)C(=O)O (stereo unspecified) | -1.09% |
| O=C(O)c1c[nH]c2c(ccc3[nH]cc(C(=O)O)c(=O)c32)c1=O | 22.9% (active) |
| CC(=NNC(=O)c1ccncc1)c1ccc2ccccc2c1O | -2.47% |
| CN(C)CN1C(=O)SC(=C2C(=O)N(CN(C)C)c3ccccc32)C1=O | -4.39% |
| CN(N=O)c1ccc(C=Cc2ccnc3ccccc23)cc1 | 18.7% |
| COc1ccc(-c2cc(C(O)C3CCCCN3)c3ccccc3n2)cc1 (stereo unspecified) | 72.7% (active) |
| CC1(CCC(=O)OC2CCCCC2)OCCO1 | -7.92% |
| COc1cccc2c1C(=O)c1c(O)c3c(c(O)c1C2=O)CC(O)(C(=O)CO)CC3OC1CC(N)C(O)C(C)O1.[W] (stereo unspecified) | 0.939% |
| CC(C)Cn1cnc2c(Sc3c([N+](=O)[O-])ncn3C)nc(N)nc21 | 4.65% |
| CC(=NNC1=NCCN1)c1cn(C2=NCCN2)nc1C | 48.8% (active) |
| CC(C)(C)C1CCC2(CC1)CCN(CCCN1CCOCC1)CC2 | 36.7% (active) |
| CN1CCCC1c1cccnc1.O=C(O)c1ccccc1O.O=C([OH2+])c1ccccc1O.O=C([OH2+])c1ccccc1O.[Mn+2] (stereo unspecified) | 13.4% |
| Cn1c(=O)c2[nH]c(CCCCC(=O)O)nc2n(C)c1=O | -14.9% |
| CCOc1ccccc1Nc1ccc(N)cc1S(=O)(=O)O | 0.163% |
| Cc1ccc(S(=O)(=O)NCc2cccc([N+](=O)[O-])c2)cc1 | 14.6% |
